These results are taken from PubChem BioAssay (EPA / NIEHS).

Inconclusive results are not listed. Activity calls are given as the source filed them. How the source made its calls, unless noted: active means hit-call score of the fitted dose curve at least 0.9, where 1 is the maximum; inconclusive means response in the unintended direction; inactive means score below 0.9.

The nature of assay [1]: ATG_TAL_CIS: Attagene CIS-FACTORIAL HepG2 Assay for human TAL Basal Promoter (AID 2282966; active means hit-call score of the fitted dose curve at least 0.9, where 1 is the maximum; inactive means score below 0.9;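 further: background control endpoint measuring basal TAL promoter reporter mRNA not a specific factor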). The following applies: HepG2 Attagene cis-factorial TAL promoter reporter; actives raise or lower the signal. In a few lines: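 Background-control endpoint: basal TAL promoter reporter transcripts in transiently transfected HepG2, measured 24 h after dosing. Read-out by RT-PCR with fluorescent primer extension and capillary electrophoresis; gain or loss of signal fitted relative to DMSO.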

A short description of assay [2]: ATG_TGFb_CIS: Attagene CIS-FACTORIAL HepG2 Assay for human Transforming Growth Factor (TGF) (AID 2282967; active means hit-call score of the fitted dose curve at least 0.9, where 1 is the maximum; inactive means score below 0.9). The following applies: HepG2 Attagene CIS TGFb reporter, mRNA transcription; actives raise or lower the signal. Summed up:
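Multiplexed cis-reporter HepG2 system, 24 h treatment; mRNA induction read by fluorescence after RT-PCR and CE; DMSO negative control, bidirectional curve fitting.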

A short description of assay [3]: ATG_VDRE_CIS: Attagene CIS-FACTORIAL HepG2 Assay for human Vitamin D Receptor Element (VDRE) (AID 2282968; active means hit-call score of the fitted dose curve at least 0.9, where 1 is the maximum; inactive means score below 0.9). The note with it: HepG2 VDRE cis-reporter transcription, actives raise or lower the signal. In a few lines:
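Compounds were applied for 24 h to HepG2 cells transfected with promoter-regulated reporter units. Total RNA was reverse-transcribed, and reporter amplicons were fluorescently labelled and sized by capillary electrophoresis.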

Assay [4] deals with Estrogen receptor (Homo sapiens) (UniProt P03372). The assay is described as follows: ATG_ERa_TRANS: Attagene TRANS-FACTORIAL HepG2 Assay for human Estrogen Receptor alpha (ERa) (AID 2282970). The note with it: HepG2 Attagene TRANS ERa GAL4 reporter, mRNA. In a few lines:
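Reporter transcripts were measured 24 h after dosing by RT-PCR with fluorescent primer extension and capillary electrophoresis. The system is transiently transfected HepG2 expressing exogenous NR-Gal4 chimeras driving GAL4-UAS reporters; DMSO is the baseline.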

The target of assay [5] is Steroid hormone receptor ERR1 (Homo sapiens) (UniProt P11474). The assay is described as follows: ATG_ERRa_TRANS: Attagene TRANS-FACTORIAL HepG2 Assay for human Estrogen-Related Receptor alpha (ERRa) (AID 2282971). The note with it: HepG2 Attagene TRANS reporter, ERRa transactivation. In a few lines:
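Reporter transcripts from ERRa-Gal4 chimera activity measured in transiently transfected human HepG2 cells 24 hours after dosing, using RT-PCR with 6-FAM primer extension, HpaI digestion and capillary electrophoresis; DMSO is baseline.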

Assay [6] has as its target X-box-binding protein 1 (Homo sapiens) (UniProt P17861). In words: ATG_Xbp1_CIS: Attagene CIS-FACTORIAL HepG2 Assay for human X-box Binding Protein 1 (XBP1) (AID 2282972; active means hit-call score of the fitted dose curve at least 0.9, where 1 is the maximum; inactive means score below 0.9). The following applies: HepG2 XBP1 cis-element reporter, Attagene multiplex; actives raise or lower the signal. Summed up: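 Multiplexed cis-reporter readout in transfected HepG2 liver cells. Exposure lasted 24 hours. Activity in either direction was fitted against DMSO as negative control and baseline.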

Assay [7] is described as follows: ATG_M_19_TRANS: Attagene TRANS-FACTORIAL HepG2 Assay for M19 Transcription Factor (Internal Marker) (AID 2282974). The note with it: HepG2 Attagene TRANS-FACTORIAL M19 internal marker reporter. Summed up: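 Multiplexed TRANS format: HepG2 liver cells bearing transient GAL4-UAS reporter units, chemical treatment 24 h, reporter transcripts quantified by RT-PCR plus capillary electrophoresis. DMSO defines baseline.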

For assay [8], the target named is Bile acid receptor (Homo sapiens) (UniProt Q96RI1). In words: ATG_FXR_TRANS: Attagene TRANS-FACTORIAL HepG2 Assay for Farnesoid X Receptor (FXR) (AID 2282979).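 Further: hits raise reporter mRNA above DMSO so AC50 marks FXR activation.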 The note with it: HepG2 Attagene TRANS FXR-GAL4 reporter transcription. Summed up: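 Reporter transcripts from transfected HepG2 cells were measured 24 h after dosing, using RT-PCR with capillary electrophoresis of 6-FAM-labelled fragments. The read-out reflects activity of exogenous FXR-Gal4 chimera on GAL4-UAS units, with induction relative to DMSO.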

The target in assay [9] is Oxysterols receptor LXR-beta (Homo sapiens) (UniProt P55055). In words: ATG_LXRb_TRANS: Attagene TRANS-FACTORIAL HepG2 Assay for human Liver X Receptor beta (LXRb) (AID 2282981). The note with it: HepG2 Attagene TRANS GAL4-LXRb reporter, mRNA. Summed up:
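Multiplexed reporter assay, HepG2, 24 h dosing. Fluorescence of labelled RT-PCR products after capillary electrophoresis gives transcript level; positive fitting direction relative to DMSO.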

Assay [10] is described as follows: ATG_M_32_TRANS: Attagene TRANS-FACTORIAL HepG2 Assay for M32 Transcription Factor (Internal Marker) (AID 2282984). The note with it: HepG2 Attagene TRANS M32 internal marker reporter. In a few lines:
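Internal-marker readout from a multiplexed transcription reporter panel. HepG2 cells were transfected with GAL4-UAS reporter units, treated 24 hours, and reporter transcript levels determined by fluorescence after RT-PCR and capillary separation.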

Assay [11] addresses Nuclear receptor subfamily 4 group A member 2 (Homo sapiens) (UniProt P43354). The assay is described as follows: ATG_NURR1_TRANS: Attagene TRANS-FACTORIAL HepG2 Assay for human Nuclear Receptor Related Protein 1 (NURR1) (AID 2282985). The note with it: HepG2 Attagene TRANS reporter, mRNA readout. In a few lines:
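Endpoint: reporter mRNA increase relative to DMSO. HepG2 cells transfected with reporter units, treated 24 h; RNA processed by RT-PCR, labelling, HpaI digestion and capillary electrophoresis.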

Assay [12] concerns the target Transcriptional activator Myb (Homo sapiens) (UniProt P10242). In words: ATG_Myb_CIS: Attagene CIS-FACTORIAL HepG2 Assay for human Myeloblastosis (Myb) Proto-Oncogene Transcription Factor (AID 2282986; active means hit-call score of the fitted dose curve at least 0.9, where 1 is the maximum; inactive means score below 0.9). The note with it: HepG2 Attagene CIS-FACTORIAL Myb reporter transcription; actives raise or lower the signal. Summed up:
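Using HepG2 liver cells bearing transiently transfected cis-promoter reporter constructs, the assay measures induction or loss of reporter mRNA after 24 hours of dosing. Detection used fluorescently labeled RT-PCR products separated by capillary electrophoresis.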

Assay [13] addresses Nuclear respiratory factor 1 (Homo sapiens) (UniProt Q16656). The assay is described as follows: ATG_NRF1_CIS: Attagene CIS-FACTORIAL HepG2 Assay for human Nuclear Respiratory Factor 1 (NRF1) Orphan Gene (AID 2282987; active means hit-call score of the fitted dose curve at least 0.9, where 1 is the maximum; inactive means score below 0.9). The note with it: HepG2 NRF1 cis-element reporter, Attagene multiplex; actives raise or lower the signal. In a few lines:
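Reporter mRNA induction or loss in HepG2 cells after 24 h dosing; cis-regulated reporter constructs report endogenous transcription-factor activity. Quantified by RT-PCR/capillary electrophoresis fluorescence, DMSO-referenced.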

Assay [14] concerns the target Glucocorticoid receptor (Homo sapiens) (UniProt P04150). In words: ATG_GR_TRANS: Attagene TRANS-FACTORIAL HepG2 Assay for human Glucocorticoid Receptor (GR) (AID 2282978).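 Further: activators score as hits since higher reporter transcript over DMSO is fitted.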 The following applies: HepG2 Attagene TRANS GR reporter, mRNA transcription. In a few lines:
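Transiently transfected HepG2 cells express chimeric NR-GAL4 proteins acting on GAL4-UAS reporter units. Compounds are applied for 24 h. mRNA induction over DMSO is measured by capillary electrophoresis.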

The target in assay [15] is Oxysterols receptor LXR-alpha (Homo sapiens) (UniProt Q13133). In words: ATG_LXRa_TRANS: Attagene TRANS-FACTORIAL HepG2 Assay for human Liver X Receptor alpha (LXRa) (AID 2282980). The following applies: HepG2 Attagene TRANS reporter, LXRa transactivation. In a few lines:
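Chemical-induced reporter mRNA measured by RT-PCR with fluorescent labelling and capillary electrophoresis after 24 h dosing of transiently transfected HepG2 cells expressing exogenous NR-Gal4 chimeras; increases scored against DMSO baseline.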

Assay [16] in a line: ATG_GAL4_TRANS: Attagene TRANS-FACTORIAL HepG2 Assay for GAL4 (Internal Marker) (AID 2282976). The following applies: HepG2 Attagene TRANS GAL4 internal marker reporter. In a few lines: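 In transfected human HepG2 liver cells dosed 24 h, GAL4 reporter mRNA serves as a baseline marker. Detection by RT-PCR with fluorescent capillary electrophoresis, activity fitted upward relative to DMSO.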

Assay [17] concerns the target Estrogen-related receptor gamma (Homo sapiens) (UniProt P62508). In words: ATG_ERRg_TRANS: Attagene TRANS-FACTORIAL HepG2 Assay for human Estrogen-Related Receptor gamma (ERRg) (AID 2282977).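 Further: hits increase reporter signal over DMSO so potencies reflect activators.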 The note with it: HepG2 Attagene TRANS reporter, ERRg transactivation. In a few lines:
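Exogenous NR-Gal4 chimera activity measured as reporter transcript induction after 24 h in transiently transfected HepG2 cells. RNA reverse-transcribed, PCR-amplified, 6-FAM-labelled and resolved by capillary electrophoresis; increase over DMSO baseline.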

The target in assay [18] is Hepatocyte nuclear factor 4-alpha (Homo sapiens) (UniProt P41235). The assay is described as follows: ATG_HNF4a_TRANS: Attagene TRANS-FACTORIAL HepG2 Assay for human Hepatocyte Nuclear Factor 4 alpha (HNF4a) (AID 2282982). The note with it: HepG2 HNF4a transactivation reporter, mRNA readout. Summed up: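 Endpoint reflects transcriptional activation of a GAL4-UAS reporter by an HNF4a-GAL4 chimera in transfected HepG2 cells, 24 h post-dosing. Fluorescence from RT-PCR products separated by capillary electrophoresis; DMSO baseline.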

Assay [19] can be described thus: ATG_M_06_TRANS: Attagene TRANS-FACTORIAL HepG2 Assay for M06 Transcription Factor (Internal Marker) (AID 2282983). The note with it: HepG2 Attagene TRANS M06 internal marker reporter. Summed up:
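Background-control reporter readout: after 24 h chemical exposure of transiently transfected HepG2 (GAL4-UAS reporter units), mRNA quantified by RT-PCR with fluorescent labeling and capillary electrophoresis. Gain-of-signal fitting against DMSO baseline.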

In assay [20] the target is Nuclear receptor subfamily 1 group I member 3 (Homo sapiens) (UniProt Q14994). In words: ATG_CAR_TRANS: Attagene TRANS-FACTORIAL HepG2 Assay for human Constitutive Androstane Receptor (CAR) (AID 2282969).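 Further: activators raise reporter mRNA above DMSO so AC50 marks induction.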 The following applies: HepG2 Attagene TRANS-FACTORIAL CAR reporter. Summed up: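 Transiently transfected HepG2, multiplex TRANS reporters (CAR-Gal4 chimera driving GAL4-UAS reporter). 24 h dosing. Readout: reporter transcript by RT-PCR + capillary electrophoresis, fluorescence intensity; positive direction vs DMSO.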

By AC50 is commonly meant the midpoint of the concentration-response curve, whichever way the signal moves.

Sequence of Estrogen receptor (Homo sapiens) (P03372 whole entry, looked up, the tested form may be a part): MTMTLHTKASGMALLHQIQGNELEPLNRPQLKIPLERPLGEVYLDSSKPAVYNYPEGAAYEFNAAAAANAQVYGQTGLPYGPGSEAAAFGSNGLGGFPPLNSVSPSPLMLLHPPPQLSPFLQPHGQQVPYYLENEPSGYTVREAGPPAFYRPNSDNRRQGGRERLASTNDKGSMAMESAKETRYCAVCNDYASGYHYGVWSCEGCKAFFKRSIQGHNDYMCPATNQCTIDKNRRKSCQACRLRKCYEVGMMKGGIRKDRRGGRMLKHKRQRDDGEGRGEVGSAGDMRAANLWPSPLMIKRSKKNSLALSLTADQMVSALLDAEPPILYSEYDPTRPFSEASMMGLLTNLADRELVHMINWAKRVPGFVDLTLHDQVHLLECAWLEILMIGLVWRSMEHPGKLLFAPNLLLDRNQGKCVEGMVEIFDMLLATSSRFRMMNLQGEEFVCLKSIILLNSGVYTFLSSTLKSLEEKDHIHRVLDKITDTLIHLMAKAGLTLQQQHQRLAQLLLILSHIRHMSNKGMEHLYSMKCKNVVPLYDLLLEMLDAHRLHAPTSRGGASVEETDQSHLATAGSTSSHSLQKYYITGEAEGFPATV
Sequence of X-box-binding protein 1 (Homo sapiens) (P17861 whole entry, looked up): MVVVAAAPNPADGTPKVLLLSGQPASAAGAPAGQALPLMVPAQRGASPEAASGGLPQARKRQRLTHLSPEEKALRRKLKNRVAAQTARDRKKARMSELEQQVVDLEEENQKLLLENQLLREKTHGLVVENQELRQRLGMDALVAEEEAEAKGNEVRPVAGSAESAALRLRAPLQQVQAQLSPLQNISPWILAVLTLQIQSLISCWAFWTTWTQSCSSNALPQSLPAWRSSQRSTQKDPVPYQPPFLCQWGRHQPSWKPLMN
Sequence of Nuclear respiratory factor 1 (Homo sapiens) (Q16656 whole entry, looked up): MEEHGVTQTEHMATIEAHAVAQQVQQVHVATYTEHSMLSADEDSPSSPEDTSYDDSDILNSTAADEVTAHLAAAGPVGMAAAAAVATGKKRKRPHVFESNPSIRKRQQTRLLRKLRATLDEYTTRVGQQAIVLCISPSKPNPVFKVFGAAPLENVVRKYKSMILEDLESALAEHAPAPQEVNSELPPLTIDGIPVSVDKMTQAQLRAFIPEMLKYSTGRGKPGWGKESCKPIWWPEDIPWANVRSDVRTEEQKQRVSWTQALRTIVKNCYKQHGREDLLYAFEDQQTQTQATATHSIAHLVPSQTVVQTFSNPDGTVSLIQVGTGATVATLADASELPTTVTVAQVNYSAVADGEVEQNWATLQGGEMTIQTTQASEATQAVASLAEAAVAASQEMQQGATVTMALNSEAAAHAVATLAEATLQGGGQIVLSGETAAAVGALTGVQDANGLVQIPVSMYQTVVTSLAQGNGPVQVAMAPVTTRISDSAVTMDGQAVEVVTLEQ
Sequence of Transcriptional activator Myb (Homo sapiens) (P10242 whole entry, looked up): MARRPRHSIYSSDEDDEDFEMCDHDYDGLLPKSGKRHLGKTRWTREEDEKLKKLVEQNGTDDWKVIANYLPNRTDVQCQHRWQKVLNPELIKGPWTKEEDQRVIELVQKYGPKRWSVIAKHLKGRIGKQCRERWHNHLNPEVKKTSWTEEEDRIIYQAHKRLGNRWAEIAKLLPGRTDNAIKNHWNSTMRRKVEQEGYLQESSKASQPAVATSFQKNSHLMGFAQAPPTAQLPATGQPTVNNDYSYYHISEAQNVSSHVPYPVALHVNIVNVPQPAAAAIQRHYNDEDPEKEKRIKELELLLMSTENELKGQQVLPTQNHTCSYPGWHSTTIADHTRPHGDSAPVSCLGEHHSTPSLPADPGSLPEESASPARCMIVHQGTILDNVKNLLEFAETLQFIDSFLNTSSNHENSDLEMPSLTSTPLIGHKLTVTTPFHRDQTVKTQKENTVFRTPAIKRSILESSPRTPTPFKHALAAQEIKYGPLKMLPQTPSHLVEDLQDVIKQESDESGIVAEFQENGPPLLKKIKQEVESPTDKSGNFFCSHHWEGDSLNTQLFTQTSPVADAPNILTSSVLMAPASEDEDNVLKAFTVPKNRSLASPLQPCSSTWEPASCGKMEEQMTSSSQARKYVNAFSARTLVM
Sequence of Glucocorticoid receptor (Homo sapiens) (P04150 whole entry, looked up, the tested form may be a part): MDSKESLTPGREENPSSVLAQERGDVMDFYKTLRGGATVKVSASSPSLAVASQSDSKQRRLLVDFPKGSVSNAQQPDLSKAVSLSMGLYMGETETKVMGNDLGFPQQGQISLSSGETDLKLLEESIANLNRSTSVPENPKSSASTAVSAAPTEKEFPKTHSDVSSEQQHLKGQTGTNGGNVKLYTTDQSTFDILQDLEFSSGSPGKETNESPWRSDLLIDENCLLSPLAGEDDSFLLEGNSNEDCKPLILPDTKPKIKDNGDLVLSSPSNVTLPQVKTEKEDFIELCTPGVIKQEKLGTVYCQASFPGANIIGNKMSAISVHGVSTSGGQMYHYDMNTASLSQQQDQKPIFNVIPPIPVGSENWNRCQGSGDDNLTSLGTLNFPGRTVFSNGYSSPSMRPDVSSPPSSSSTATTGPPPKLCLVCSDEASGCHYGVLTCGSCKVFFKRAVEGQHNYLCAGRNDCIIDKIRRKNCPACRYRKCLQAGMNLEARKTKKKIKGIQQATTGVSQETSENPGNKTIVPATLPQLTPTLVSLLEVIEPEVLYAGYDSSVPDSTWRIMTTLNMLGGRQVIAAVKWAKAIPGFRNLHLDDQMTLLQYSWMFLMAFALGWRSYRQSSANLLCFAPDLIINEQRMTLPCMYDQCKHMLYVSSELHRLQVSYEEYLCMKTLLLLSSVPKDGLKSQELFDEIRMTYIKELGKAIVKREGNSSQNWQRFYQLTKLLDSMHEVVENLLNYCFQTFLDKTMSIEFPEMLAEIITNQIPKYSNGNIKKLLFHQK
Sequence of Nuclear receptor subfamily 4 group A member 2 (Homo sapiens) (P43354 whole entry, looked up): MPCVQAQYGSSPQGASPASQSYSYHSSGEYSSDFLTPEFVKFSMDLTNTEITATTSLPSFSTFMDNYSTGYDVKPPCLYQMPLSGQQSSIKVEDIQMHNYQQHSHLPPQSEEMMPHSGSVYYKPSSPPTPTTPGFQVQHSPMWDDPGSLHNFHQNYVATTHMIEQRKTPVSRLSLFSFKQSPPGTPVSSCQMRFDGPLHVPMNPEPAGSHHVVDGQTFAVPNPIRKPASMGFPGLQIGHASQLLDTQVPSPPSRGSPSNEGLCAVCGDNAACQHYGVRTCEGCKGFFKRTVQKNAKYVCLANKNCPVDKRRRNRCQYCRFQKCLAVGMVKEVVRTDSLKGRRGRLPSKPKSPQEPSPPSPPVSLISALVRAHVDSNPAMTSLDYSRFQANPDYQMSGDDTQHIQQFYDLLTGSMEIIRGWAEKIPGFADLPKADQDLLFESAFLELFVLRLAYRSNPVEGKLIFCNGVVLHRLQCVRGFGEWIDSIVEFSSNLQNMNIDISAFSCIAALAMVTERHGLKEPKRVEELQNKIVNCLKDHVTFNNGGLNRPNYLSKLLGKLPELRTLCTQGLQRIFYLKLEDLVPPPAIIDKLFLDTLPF
Sequence of Oxysterols receptor LXR-alpha (Homo sapiens) (Q13133 whole entry, looked up, the tested form may be a part): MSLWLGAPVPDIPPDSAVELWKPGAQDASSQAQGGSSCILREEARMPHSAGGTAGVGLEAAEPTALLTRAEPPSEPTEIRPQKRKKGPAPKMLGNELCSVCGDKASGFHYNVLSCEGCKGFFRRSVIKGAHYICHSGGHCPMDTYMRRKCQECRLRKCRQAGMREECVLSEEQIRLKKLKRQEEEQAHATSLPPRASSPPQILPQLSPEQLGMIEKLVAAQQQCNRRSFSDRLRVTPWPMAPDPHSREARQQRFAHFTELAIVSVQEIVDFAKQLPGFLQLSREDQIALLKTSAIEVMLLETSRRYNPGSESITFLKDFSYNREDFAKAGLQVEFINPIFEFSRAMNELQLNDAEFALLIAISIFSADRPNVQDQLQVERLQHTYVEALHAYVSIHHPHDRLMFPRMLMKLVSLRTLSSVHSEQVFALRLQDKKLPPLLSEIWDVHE
Sequence of Steroid hormone receptor ERR1 (Homo sapiens) (P11474 whole entry, looked up, the tested form may be a part): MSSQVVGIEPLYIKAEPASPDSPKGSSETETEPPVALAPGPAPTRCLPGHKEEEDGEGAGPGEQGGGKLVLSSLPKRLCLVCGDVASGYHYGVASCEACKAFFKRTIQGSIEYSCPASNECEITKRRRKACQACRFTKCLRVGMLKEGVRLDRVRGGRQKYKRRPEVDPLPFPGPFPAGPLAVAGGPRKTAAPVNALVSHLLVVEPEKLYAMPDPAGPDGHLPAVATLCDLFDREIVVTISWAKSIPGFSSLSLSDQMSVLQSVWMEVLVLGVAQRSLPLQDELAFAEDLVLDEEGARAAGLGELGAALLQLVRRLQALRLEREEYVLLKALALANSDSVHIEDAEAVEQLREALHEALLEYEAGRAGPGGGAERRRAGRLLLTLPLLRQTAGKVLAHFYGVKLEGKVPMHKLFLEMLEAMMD
Sequence of Oxysterols receptor LXR-beta (Homo sapiens) (P55055 whole entry, looked up, the tested form may be a part): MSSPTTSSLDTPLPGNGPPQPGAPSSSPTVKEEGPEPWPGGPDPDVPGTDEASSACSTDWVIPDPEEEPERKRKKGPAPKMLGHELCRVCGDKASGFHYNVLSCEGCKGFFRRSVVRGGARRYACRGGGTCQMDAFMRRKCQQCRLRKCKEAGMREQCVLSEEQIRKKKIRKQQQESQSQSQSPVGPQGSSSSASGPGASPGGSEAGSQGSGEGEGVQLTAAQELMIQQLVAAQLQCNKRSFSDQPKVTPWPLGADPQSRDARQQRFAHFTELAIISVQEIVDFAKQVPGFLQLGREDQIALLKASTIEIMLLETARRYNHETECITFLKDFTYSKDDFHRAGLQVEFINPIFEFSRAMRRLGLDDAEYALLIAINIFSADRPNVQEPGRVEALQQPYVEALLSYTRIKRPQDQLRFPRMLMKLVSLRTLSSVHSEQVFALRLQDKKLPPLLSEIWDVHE

`CCCCCCCCCCCCCCCCOS(=O)(=O)O`: the compound was called inactive in assay [1], in assay [3], in assay [4], in [5], in assay [6] and in [7]. Also, the result in assay [8], in assay [9], in [10], in assay [11], in assay [12] and in assay [13] was inactive. Further, in [2], the AC50 was 11.5 µM (active).
For `CCc1ccc(O)c(C(C)(C)C)c1`, the compound was called inactive in [1], in assay [2], in assay [6], in [7], in assay [14] and in assay [15]. Also, the call in assay [10] and in [12] was inactive. The half-maximal activity concentration (AC50) in assay [3] is 43 µM (active); in assay [4] it was 24.2 µM (active); in assay [11] it was 53.4 µM (active).
Regarding `OCCNCCO`, the compound was classed as inactive in [1], in [2], in assay [3], in [5], in assay [6] and in [16]. Also, the compound was called inactive in assay [17], in assay [14], in [18], in [19], in assay [10] and in assay [12]. In addition, the outcome in assay [13] was inactive.
Turning to `Cc1ccc(S(=O)(=O)NC(=O)NN2CCCCCC2)cc1`, the result in assay [1], in assay [2], in assay [3], in assay [4], in [6] and in assay [16] was inactive. The result in [14], in assay [15], in assay [9], in assay [19], in assay [10] and in assay [11] was inactive. Further, the compound was called inactive in [12] and in assay [13].
For the compound `CCCCCOC(C)=O`, the call in assay [1], in assay [2], in [3], in assay [20], in [6] and in assay [7] was inactive. For the same compound, the call in assay [14], in assay [19], in [10], in assay [11], in assay [12] and in assay [13] was inactive.
